From ChEMBL document CHEMBL4513216, “Probing the Open Global Health Chemical Diversity Library for Multistage-Active Starting Points for Next-Generation Antimalarials” (ACS Infect Dis, 2020)
Screen size: about 69,000 compounds; about 8,600 (12%) showed an effect of 50% or more. The sample holds strong results, similar compounds and a random draw of the others, so the mix is not that of the screen.

tested on: Plasmodium berghei; test: Screen against P. berghei liver stage (PbLuc), transformed with Luciferase, at 10uM; type: functional, HepG2; settings: tested at 10 uM

| SMILES | INHIBITION [%] |
| --- | --- |
| c1cnc(NCC2Cn3nnc(-c4ccoc4)c3CO2)nc1 (configuration not stated) | 25.2 |
| O=S(=O)(C1CC1)N1CCO[C@@H]2CC(COCc3cccnc3)C[C@H]21 (some centres not stated) | 34.5 |
| Cc1ncsc1CCC(=O)N1CCCC1c1cccnc1 (configuration not stated) | -2.79 |
| CC(C)c1cc(NCC(O)c2ccncc2)n2nccc2n1 (configuration not stated) | 0.897 |
| CCCc1noc(CN2CCC(C(=O)Nc3cnn(CC)c3)CC2)n1 | 22.3 |
| CN(C)Cc1ccc(C2CCCCN2C(=O)c2cc(=O)[nH]c(=O)[nH]2)cc1 (configuration not stated) | 16.7 |
| Cc1ccc(CNC(=O)N(C)Cc2cnn(C)c2)s1 | 25.5 |
| O=C(Cc1ccc(Cl)cc1)N1CCC(O)(C(F)(F)F)C1 (configuration not stated) | -55 |
| Cn1nc(C(=O)N2CCOCC2)cc1C(=O)Nc1ncc(Cl)cc1Cl | -0.71 |
| Cc1ccccc1CC(=O)N1C[C@@H]2COC[C@]2(CN(C)C)C1 | 20.5 |
| COc1c(CNC2CCc3cc(C)ccc32)c(C)nn1C (configuration not stated) | 21.5 |
| c1coc(CN2CCCn3c(CN4CCOCC4)nnc3C2)c1 | -4.26 |
| O=C1N(CC2CC2)CCC12CCCN(c1ncc(F)cn1)C2 (configuration not stated) | 42.4 |
| COc1ccc(CN(C)c2nc3c(cnn3C)c(=O)[nH]2)c(OC)c1 | 73.8 |
| CCN(CC)c1ncc2c(O)nc(C3CCNCC3)cc2n1 | 6.26 |
| CC(C(=O)NCCc1cccs1)N1CCC(n2ccnc2)CC1 (configuration not stated) | 42.1 |
| CCc1cnccc1C(=O)NC1CCN(Cc2ccccc2F)CC1 | 23.1 |
| CCc1nccn1C1CCCN(C(=O)c2cnc3onc(C)c3c2)C1 (configuration not stated) | 66.4 |
| O=C(c1cscn1)N1CCN2C[C@H](OCc3cccnc3)C[C@H]2C1 | 33 |
| O=C(c1cc(-n2cccn2)ccn1)N1CCOc2ccc(F)cc21 | 23.3 |
| Cc1nc(CN2CCCC(c3cc(C(N)=O)[nH]n3)C2)oc1C (configuration not stated) | -0.113 |
| Cc1nc(C(Cc2ccsc2)NC(=O)CCN2CCOCC2)sc1C (configuration not stated) | -11.95 |
| Cc1cc2cc(C(=O)N[C@@H]3CC[C@@H](N4CCCC4)[C@@H]3O)ccc2o1 | 26.3 |

| SMILES | INHIBITION [%] |
| --- | --- |
| Cc1ccc(-n2nnnc2SCN2CCCCC2=O)cc1C | 63.8 |
| O=C(Nc1ncnc2c1CCC2)c1ccc2c(c1)OCO2 | -19.7 |
| Cc1nc(C2CCCN2CCOCC2CC2)no1 (configuration not stated) | -77.6 |
| O=C(CN1CCCCC1)Nc1ncc(Br)cc1Br | 27.8 |
| O=C(NCc1ccccc1)N1CCc2ncnc(NC3CC3)c2CC1 | 40.3 |
| CN(C)C[C@H]1C[C@@H]2CN(C(=O)c3ccno3)C[C@@H]2O1 | 34.9 |
| Cn1ccnc1CN1CCC(CCC(=O)Nc2ccccc2Cl)CC1 | 9.72 |
| CC1CCCCN1C(=O)COc1nc(C(C)(C)C)no1 (configuration not stated) | -29.2 |
| COCCNC(=O)[C@@H]1CN(c2cc(OC)ncn2)C[C@H]2OCC[C@H]21 | 24.9 |
| Cc1cn(CC(=O)Nc2cc(C(C)(C)C)nn2C)cn1 | 16.9 |
| CCC(=O)N1CCC2(CC1)CC(CC(N)=O)c1ccc(F)cc12 (configuration not stated) | -26.5 |
| COC[C@@]12CC[C@@H](N3CCOCC3)C[C@H]1CCN(c1cnccn1)C2 | -15.1 |
| c1nc(N2CCCCC2Cn2cncn2)c2sccc2n1 (configuration not stated) | 6.65 |
| COC(=O)c1cccc(C(=O)N(CCC#N)CC(C)(C)C)c1 | 68.6 |
| CC(CNC(=O)c1cnccn1)Oc1cccc(Br)c1 (configuration not stated) | 10 |
| CC(NC(=O)c1ccc(F)cc1F)c1cnn(C)c1 (configuration not stated) | 33.3 |
| CN(CC(=O)NCC(F)(F)F)C(=O)c1ccc(C(=O)OC(C)(C)C)cc1 | 63.7 |
| Cc1cc(CN2CCN(C(=O)NCc3csc(C)n3)CC2)no1 | 26.4 |
| Cc1nc(C)n(CC2CN(Cc3cscn3)CCO2)n1 (configuration not stated) | 21.935 |
| O=C1NCCc2c1sc1ccc(C(=O)N3CC[C@H](CO)[C@H](O)C3)cc21 | 12.1 |
| Cc1cnn(CC2CN(c3ncnc4c3CCC4)CCO2)c1 (configuration not stated) | 63 |
| O=C1CCC(CCC(=O)N2CCCC2c2nccs2)=NN1 (configuration not stated) | 27.6 |
| CCOCCC(=O)N1CCc2cccc(S(=O)(=O)N3CCOCC3)c2C1 | 53.9 |

| SMILES | INHIBITION [%] |
| --- | --- |
| CCCN1CCN(Cc2cccc(OC(C)C)c2)[C@H]2CS(=O)(=O)C[C@H]21 | 40.1 |
| Cc1ccc(C(=O)N2Cc3c(CN4CCCCC4)nn(C)c3C2)o1 | 28.4 |
| CC(C)NC(=O)c1ccc2nnc(C3CCN(S(C)(=O)=O)C3)n2c1 (configuration not stated) | 10.6 |
| CCn1ccnc1CN1CCN(CC(=O)NC2CCOCC2)CC1 | 22.5 |
| Cc1ncc2c(n1)CN(Cc1nc(-c3ccsc3)no1)CC2 | 21 |
| COc1ncccc1C(=O)N1CCCC(n2ccnc2)C1 (configuration not stated) | -5 |
| Cc1nc(N(C)C2CCCCC2)ncc1C(C)NC(=O)c1cscn1 (configuration not stated) | 59.2 |
| c1ccc(-c2nc3c(c(NCCn4cccc4)n2)CCNCC3)nc1 | 66.5 |
| Cc1nnc2n1CCN(CC(=O)N1CCc3ccccc3C1)C2 | 50.7 |
| COc1ccc(NC(=O)c2ccc[nH]2)c(N2CCN(C(C)=O)CC2)n1 | 6.8 |
| Cc1ccc(CN(C)C(=O)CN2CCCC(Cn3cncn3)C2)cc1 (configuration not stated) | 51.1 |
| Cc1ccc(C(=O)NCCCN(C)S(C)(=O)=O)cc1-n1cccc1 | 12.9 |
| COC1CCN(C(=O)NCC(N)=O)CC(=O)N(C)c2ccccc21 (configuration not stated) | 16.2 |
| O=C(c1cnccn1)N1CCn2cnc(COCC3CC3)c2C1 | 60.1 |
| COc1ncccc1CNC(=O)c1cnccn1 | -12 |
| CCN(CC1=CCN(C)CC1)C(=O)CCOC | 29.5 |
| CCOCC1CN(C(=O)C2=CCCC2)Cc2cnn(CC)c21 (configuration not stated) | 42.6 |
| CCNc1nc(-c2cccnc2)c(-c2ccnc(NS(C)(=O)=O)n2)s1 | 47.1 |
| Cc1cnn(CCNCc2nnc(C3CC3)o2)c1 | 21.2 |
| CCn1ncnc1CN1CCC(CNC(=O)c2cccc(C)n2)C1 (configuration not stated) | 15.4 |
| Cc1noc([C@@]23CCO[C@@H]2CCN(S(=O)(=O)c2cccnc2)C3)n1 | 44.8 |
